{
  "source": "PubChem BioAssay AID1159580",
  "about": "(chemical genetic matrix, 2015)",
  "experiment": "chemical genetic growth profiling, strain panel (AID 1159580);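 further: tested at 20 µM; growth read once vehicle control cultures reached saturation at 30 °C; 1 = growth at the plate median or of vehicle wells; lower values mean less growth of the strain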",
  "settings": "growth OD",
  "note": "About 2,000 (36%) of roughly 5,500 compounds were called active. Roughly 18% stayed inconclusive and do not appear here. This is one part of the list. Values without a mark were called inactive. No stated cut-off is given here; in the data, active means normalized growth mostly below about 0.91 (no sharp cut-off); inconclusive means no clear call, values can overlap the other calls; inactive means mostly above about 0.92.",
  "data": [
    {"smiles": "Cc1cc(NC(=O)C2=C(O)c3ccccc3S(=O)(=O)N2C)no1", "values": [
      {"measurement": "normalized growth", "setting": "S. cerevisiae deletion strains, locus YJR066W, strain TOR1, hits give low values", "value": 0.893},
      {"measurement": "normalized growth", "setting": "S. cerevisiae deletion strains, locus YKL009W, strain mrt4, hits give low values", "value": 0.928},
      {"measurement": "normalized growth", "setting": "S. cerevisiae deletion strains, locus YKL068W, hits give low values", "value": "0.924 (active)"},
      {"measurement": "normalized growth", "setting": "S. cerevisiae deletion strains, locus YKL085W, strain MDH1 (second series), hits give low values", "value": "0.906 (active)"},
      {"measurement": "normalized growth", "setting": "S. cerevisiae deletion strains, locus YKL085W, strain MDH1, hits give low values", "value": "0.906 (active)"},
      {"measurement": "normalized growth", "setting": "S. cerevisiae deletion strains, locus YKL160W, strain elf1, hits give low values", "value": 0.996},
      {"measurement": "normalized growth", "setting": "S. cerevisiae deletion strains, locus YKL190W, strain CNB1, hits give low values", "value": 0.976},
      {"measurement": "normalized growth", "setting": "S. cerevisiae deletion strains, locus YKR001C, strain vps1, hits give low values", "value": 0.973},
      {"measurement": "normalized growth", "setting": "S. cerevisiae deletion strains, locus YKR026C, strain gcn3, hits give low values", "value": 0.956},
      {"measurement": "normalized growth", "setting": "S. cerevisiae deletion strains, locus YKR091W, strain srl3, hits give low values", "value": 0.95},
      {"measurement": "normalized growth", "setting": "S. cerevisiae deletion strains, locus YLL001W, strain dnm1, hits give low values", "value": 0.992},
      {"measurement": "normalized growth", "setting": "S. cerevisiae deletion strains, locus YLL026W, hits give low values", "value": 0.968},
      {"measurement": "normalized growth", "setting": "S. cerevisiae deletion strains, locus YLL041C, strain sdh2, hits give low values", "value": 0.96},
      {"measurement": "normalized growth", "setting": "S. cerevisiae deletion strains, locus YLR027C, strain aat2, hits give low values", "value": 0.975},
      {"measurement": "normalized growth", "setting": "S. cerevisiae deletion strains, locus YLR039C, strain RIC1, hits give low values", "value": 0.96},
      {"measurement": "normalized growth", "setting": "S. cerevisiae deletion strains, locus YLR058C, strain SHM2, hits give low values", "value": 0.984},
      {"measurement": "normalized growth", "setting": "S. cerevisiae deletion strains, locus YLR102C, strain apc9, hits give low values", "value": 0.95},
      {"measurement": "normalized growth", "setting": "S. cerevisiae deletion strains, locus YLR113W, strain HOG1, hits give low values", "value": 0.929},
      {"measurement": "normalized growth", "setting": "S. cerevisiae deletion strains, locus YLR221C, strain rsa3, hits give low values", "value": 0.968},
      {"measurement": "normalized growth", "setting": "S. cerevisiae deletion strains, locus YLR258W, strain gsy2, hits give low values", "value": 0.971},
      {"measurement": "normalized growth", "setting": "S. cerevisiae deletion strains, locus YLR262C, strain YPT6 (second series), hits give low values", "value": 0.999},
      {"measurement": "normalized growth", "setting": "S. cerevisiae deletion strains, locus YLR262C, strain YPT6, hits give low values", "value": 0.977},
      {"measurement": "normalized growth", "setting": "S. cerevisiae deletion strains, locus YLR268W, strain sec22, hits give low values", "value": 0.969},
      {"measurement": "normalized growth", "setting": "S. cerevisiae deletion strains, locus YLR320W, strain mms22, hits give low values", "value": 0.955},
      {"measurement": "normalized growth", "setting": "S. cerevisiae deletion strains, locus YLR330W, strain CHS5, hits give low values", "value": 0.962},
      {"measurement": "normalized growth", "setting": "S. cerevisiae deletion strains, locus YLR342W, strain FKS1 (second series), hits give low values", "value": 1.01},
      {"measurement": "normalized growth", "setting": "S. cerevisiae deletion strains, locus YLR342W, strain FKS1, hits give low values", "value": 0.975},
      {"measurement": "normalized growth", "setting": "S. cerevisiae deletion strains, locus YLR357W, strain rsc2, hits give low values", "value": 0.994},
      {"measurement": "normalized growth", "setting": "S. cerevisiae deletion strains, locus YLR370C, strain arc18, hits give low values", "value": 0.98},
      {"measurement": "normalized growth", "setting": "S. cerevisiae deletion strains, locus YLR371W, strain rom2, hits give low values", "value": 0.967},
      {"measurement": "normalized growth", "setting": "S. cerevisiae deletion strains, locus YLR384C, strain iki3, hits give low values", "value": 0.954},
      {"measurement": "normalized growth", "setting": "S. cerevisiae deletion strains, locus YLR418C, strain cdc73, hits give low values", "value": 0.951},
      {"measurement": "normalized growth", "setting": "S. cerevisiae deletion strains, locus YML016C, strain PPZ1, hits give low values", "value": 0.987},
      {"measurement": "normalized growth", "setting": "S. cerevisiae deletion strains, locus YML032C, strain rad52, hits give low values", "value": 0.985},
      {"measurement": "normalized growth", "setting": "S. cerevisiae deletion strains, locus YML120C, strain ndi1, hits give low values", "value": 0.947},
      {"measurement": "normalized growth", "setting": "S. cerevisiae deletion strains, locus YML124C, strain tub3, hits give low values", "value": 0.954},
      {"measurement": "normalized growth", "setting": "S. cerevisiae deletion strains, locus YMR058W, strain fet3, hits give low values", "value": 0.976},
      {"measurement": "normalized growth", "setting": "S. cerevisiae deletion strains, locus YMR078C, strain ctf18, hits give low values", "value": 0.924},
      {"measurement": "normalized growth", "setting": "S. cerevisiae deletion strains, locus YMR125W, strain sto1, hits give low values", "value": 0.955},
      {"measurement": "normalized growth", "setting": "S. cerevisiae deletion strains, locus YMR129W, hits give low values", "value": 0.956},
      {"measurement": "normalized growth", "setting": "S. cerevisiae deletion strains, locus YMR205C, strain PFK2, hits give low values", "value": 0.989},
      {"measurement": "normalized growth", "setting": "S. cerevisiae deletion strains, locus YMR223W, strain ubp8, hits give low values", "value": 0.944},
      {"measurement": "normalized growth", "setting": "S. cerevisiae deletion strains, locus YMR231W, strain pep5, hits give low values", "value": 0.967},
      {"measurement": "normalized growth", "setting": "S. cerevisiae deletion strains, locus YMR307W, strain GAS1, hits give low values", "value": 0.961},
      {"measurement": "normalized growth", "setting": "S. cerevisiae deletion strains, locus YNL067W, strain RPL9B, hits give low values", "value": 1.01},
      {"measurement": "normalized growth", "setting": "S. cerevisiae deletion strains, locus YNL071W, strain lat1, hits give low values", "value": 0.976},
      {"measurement": "normalized growth", "setting": "S. cerevisiae deletion strains, locus YNL183C, strain NPR1, hits give low values", "value": 0.879},
      {"measurement": "normalized growth", "setting": "S. cerevisiae deletion strains, locus YNL209W, strain ssb2, hits give low values", "value": 0.96},
      {"measurement": "normalized growth", "setting": "S. cerevisiae deletion strains, locus YNL233W, strain BNI4, hits give low values", "value": 1.04},
      {"measurement": "normalized growth", "setting": "S. cerevisiae deletion strains, locus YNL248C, strain rpa49, hits give low values", "value": 0.973},
      {"measurement": "normalized growth", "setting": "S. cerevisiae deletion strains, locus YNL250W, strain rad50, hits give low values", "value": 0.908},
      {"measurement": "normalized growth", "setting": "S. cerevisiae deletion strains, locus YNL271C, strain bni1, hits give low values", "value": 0.923},
      {"measurement": "normalized growth", "setting": "S. cerevisiae deletion strains, locus YNL298W, strain CLA4, hits give low values", "value": 0.923},
      {"measurement": "normalized growth", "setting": "S. cerevisiae deletion strains, locus YNL307C, strain MCK1, hits give low values", "value": 0.947},
      {"measurement": "normalized growth", "setting": "S. cerevisiae deletion strains, locus YNL322C, strain KRE1 (second series), hits give low values", "value": 0.953},
      {"measurement": "normalized growth", "setting": "S. cerevisiae deletion strains, locus YNL322C, strain KRE1, hits give low values", "value": 0.978},
      {"measurement": "normalized growth", "setting": "S. cerevisiae deletion strains, locus YNR049C, strain mso1, hits give low values", "value": 0.967},
      {"measurement": "normalized growth", "setting": "S. cerevisiae deletion strains, locus YNR052C, strain pop2, hits give low values", "value": 0.955},
      {"measurement": "normalized growth", "setting": "S. cerevisiae deletion strains, locus YOL006C, strain TOP1, hits give low values", "value": 1.03},
      {"measurement": "normalized growth", "setting": "S. cerevisiae deletion strains, locus YOL012C, strain htz1", "value": 1.14},
      {"measurement": "normalized growth", "setting": "S. cerevisiae deletion strains, locus YOL147C, strain pex11, hits give low values", "value": 0.942},
      {"measurement": "normalized growth", "setting": "S. cerevisiae deletion strains, locus YOR001W, strain rrp6, hits give low values", "value": 0.997},
      {"measurement": "normalized growth", "setting": "S. cerevisiae deletion strains, locus YOR061W, strain CKA2, hits give low values", "value": 0.992},
      {"measurement": "normalized growth", "setting": "S. cerevisiae deletion strains, locus YOR069W, strain VPS5, hits give low values", "value": 0.972},
      {"measurement": "normalized growth", "setting": "S. cerevisiae deletion strains, locus YOR070C, strain gyp1, hits give low values", "value": 0.971},
      {"measurement": "normalized growth", "setting": "S. cerevisiae deletion strains, locus YOR080W, strain dia2, hits give low values", "value": 0.974},
      {"measurement": "normalized growth", "setting": "S. cerevisiae deletion strains, locus YOR083W, strain WHI5, hits give low values", "value": 0.964},
      {"measurement": "normalized growth", "setting": "S. cerevisiae deletion strains, locus YOR106W, strain vam3, hits give low values", "value": 0.996},
      {"measurement": "normalized growth", "setting": "S. cerevisiae deletion strains, locus YOR136W, strain idh2, hits give low values", "value": 0.978},
      {"measurement": "normalized growth", "setting": "S. cerevisiae deletion strains, locus YOR144C, strain elg1, hits give low values", "value": 0.956},
      {"measurement": "normalized growth", "setting": "S. cerevisiae deletion strains, locus YOR184W, strain ser1, hits give low values", "value": 0.945},
      {"measurement": "normalized growth", "setting": "S. cerevisiae deletion strains, locus YOR231W, strain MKK1, hits give low values", "value": 0.993},
      {"measurement": "normalized growth", "setting": "S. cerevisiae deletion strains, locus YOR265W, strain rbl2, hits give low values", "value": 0.966},
      {"measurement": "normalized growth", "setting": "S. cerevisiae deletion strains, locus YOR270C, strain vph1, hits give low values", "value": 0.969},
      {"measurement": "normalized growth", "setting": "S. cerevisiae deletion strains, locus YOR290C, strain snf2, hits give low values", "value": 0.977},
      {"measurement": "normalized growth", "setting": "S. cerevisiae deletion strains, locus YOR316C, strain cot1, hits give low values", "value": 0.94},
      {"measurement": "normalized growth", "setting": "S. cerevisiae deletion strains, locus YPL051W, strain arl3, hits give low values", "value": 0.989},
      {"measurement": "normalized growth", "setting": "S. cerevisiae deletion strains, locus YPL078C, strain atp4, hits give low values", "value": 0.981},
      {"measurement": "normalized growth", "setting": "S. cerevisiae deletion strains, locus YPL106C, strain sse1, hits give low values", "value": 0.954},
      {"measurement": "normalized growth", "setting": "S. cerevisiae deletion strains, locus YPL240C, strain hsp82, hits give low values", "value": 0.973},
      {"measurement": "normalized growth", "setting": "S. cerevisiae deletion strains, locus YPL256C, strain CLN2, hits give low values", "value": 0.905},
      {"measurement": "normalized growth", "setting": "S. cerevisiae deletion strains, locus YPR119W, strain clb2, hits give low values", "value": 0.945},
      {"measurement": "normalized growth", "setting": "S. cerevisiae deletion strains, locus YPR141C, strain kar3, hits give low values", "value": 0.919},
      {"measurement": "normalized growth", "setting": "S. cerevisiae deletion strains, locus YPR163C, strain tif3, hits give low values", "value": 0.931},
      {"measurement": "normalized growth", "setting": "S. cerevisiae deletion strains, locus YPR167C, strain met16, hits give low values", "value": 0.943},
      {"measurement": "normalized growth", "setting": "S. cerevisiae deletion strains, strain wtn01, hits give low values", "value": 0.961},
      {"measurement": "normalized growth", "setting": "S. cerevisiae strains, strain wild type, hits give low values", "value": 0.983}
    ]}
  ]
}
